Most compounds without a hit are left out; they make up all but 1.9% or so of the library.
Vif imaging = inhibitors of HIV Vif; inhibition, % at 7.49 µM; 340,000 compounds, 0.35% hits; HEK293T cells, Vif self-association by quenched fluorescence, imaging, 24 h; in the data active = inhibition above about 50%, passing the limit was not always enough; inconclusive = no clear call, values can overlap the other calls; inactive = below about 31%
Neddyl block = inhibitors of human cullin neddylation; inhibition, % at 25 µM; 360,000 compounds, 0.58% hits; AID 651699; TR-FRET cullin neddylation, biochemical; in the data active = inhibition above about 36%
dFosB act = mouse delta FosB homodimer activation. P13346. purified delta FosB, TAMRA-CDK5 oligo fluorescence polarization; percent of positive-control signal above neutral wells. activation, % at 25 µM. 340,000 compounds, 0.99% hits. AID 493131;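 active = mean activation above about 17%, with every replicate also reaching it, limit read from the data, passing the limit was not always enough; inconclusive = only one of the two conditions met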
Target sequence (P13346 whole entry, looked up): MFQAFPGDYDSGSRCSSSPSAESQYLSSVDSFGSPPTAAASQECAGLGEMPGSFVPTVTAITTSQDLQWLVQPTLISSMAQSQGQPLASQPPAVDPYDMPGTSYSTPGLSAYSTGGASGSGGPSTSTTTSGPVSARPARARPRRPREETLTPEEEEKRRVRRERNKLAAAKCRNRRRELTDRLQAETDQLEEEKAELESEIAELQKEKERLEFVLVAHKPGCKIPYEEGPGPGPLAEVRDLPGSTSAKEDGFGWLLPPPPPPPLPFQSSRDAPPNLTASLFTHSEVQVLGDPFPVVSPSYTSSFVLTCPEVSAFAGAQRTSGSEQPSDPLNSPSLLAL
A1 inh = inhibitors of the anti-apoptotic protein A1, read as caspase activation; 330,000 compounds, 0.066% hits; caspase activation, % (concentration not given with the values); MEF A1-2A-BIM cells, Caspase-Glo 3/7 luminescence, 3 h; percent of clofoctol response, vehicle zero;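 active = over half of replicate activation scores above 10%, or exactly half above 10 with the replicate mean above 10; inconclusive = replicate mean below 10 yet half the replicates above 10; inactive = over half of replicates below 10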
INS-1E GSIS act = GLuc luminescence reporter in INS-1E cells, primary screen for activators of glucose-dependent secretion of insulin. INS-1E GLuc reporter insulin secretion, 2-3 h. activation, % at 16.6 µM. 370,000 compounds, 0.61% hits;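 active = lowest replicate activation of at least 40%, so every replicate reaches that level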
A number is an active result; ! = a repeat was not active.

How did CN(C)c1cccc(C(=O)NCCCSc2ccccc2)c1 do in these assays?
Vif imaging: inactive; Neddyl block: 48.8; dFosB act: inactive; A1 inh: inactive; INS-1E GSIS act: inactive

How did C=CCOC(=O)C(C#N)c1nc2ccccc2nc1N1CCN(Cc2ccccc2)CC1 (stereo unspecified) do in these assays?
Vif imaging: inactive; Neddyl block: inactive; dFosB act: inactive; A1 inh: inactive

How did Cc1cccc(-c2ccc(C3[C@@H]4CN(C(=O)C5CCCCC5)C[C@H]3N4)cc2)c1 (stereo partly specified) do in these assays?
INS-1E GSIS act: 213!

How did COc1cccc(Nc2nc3ccccc3nc2NS(=O)(=O)c2ccc(NC(C)=O)cc2)c1 do in these assays?
Vif imaging: inactive; Neddyl block: 51; dFosB act: inactive; A1 inh: inactive

Results for COc1cccc(C(c2c(NC(=O)c3ccco3)sc(C)c2C)N2CCOCC2)c1 (stereo unspecified) ?
Vif imaging: inactive; Neddyl block: 43; dFosB act: inactive

Results for CC1CN(c2ccc([N+](=O)[O-])c(NCCOc3ccccc3)c2)CC(C)N1 (stereo unspecified) ?
Vif imaging: inactive; Neddyl block: inactive; dFosB act: inactive; A1 inh: inactive

Results for O=S(=O)(c1ccccc1)N(F)S(=O)(=O)c1ccccc1 ?
Vif imaging: 59; Neddyl block: inactive; dFosB act: inactive; A1 inh: inactive; INS-1E GSIS act: inactive

How did CN(C)c1ccc(C(=O)C=Cc2ccc([N+](=O)[O-])cc2)cc1 do in these assays?
Vif imaging: inactive; Neddyl block: inactive; INS-1E GSIS act: inactive

What do the screens show for `CO[C@@H]1CN(C)C(=O)c2cc(NS(=O)(=O)CC(F)(F)F)ccc2OC[C@@H](C)N(Cc2ccccn2)C[C@@H]1C`?
INS-1E GSIS act: inactive

How did Cn1c(SCc2nnc3n2CCCCC3)nc2ccccc21 do in these assays?
Vif imaging: inactive; Neddyl block: inactive; dFosB act: inactive; A1 inh: inactive; INS-1E GSIS act: 66

Results for O=[N+]([O-])c1ccc(Nc2nc(NCCO)nc(N3CCCC3)n2)cc1 ?
Vif imaging: inactive; Neddyl block: inactive; dFosB act: inactive; A1 inh: inactive; INS-1E GSIS act: inactive

What do the screens show for `c1cc2c3c(cccc3c1)NC1(CCC3(CC1)Nc1cccc4cccc(c14)N3)N2`?
Vif imaging: inactive; Neddyl block: 58; dFosB act: inactive; A1 inh: inactive; INS-1E GSIS act: inactive

Results for CCN=C1NC(c2ccc(F)cc2)C(C(=O)OC)=C(C)N1Cc1cccc(C(F)(F)F)c1 (stereo unspecified) ?
INS-1E GSIS act: inactive

What do the screens show for `C[C@@H]1CN([C@H](C)CO)C(=O)c2cc(NS(=O)(=O)c3cn(C)cn3)ccc2O[C@@H](C)CCCCO[C@@H]1CN(C)CC1CC1`?
INS-1E GSIS act: inactive

Results for COc1cccc(-c2cccc(-c3nc(C(=O)Nc4ccc(-c5ccccc5)cc4)cc4c3[C@@H](CCO)N(S(=O)C(C)(C)C)C4)c2)c1 (stereo partly specified) ?
INS-1E GSIS act: inactive

How did CC(C)=C[C@H]1C[C@H](C)[C@H]2CC[C@H](C)c3c(O[C@@H]4OC[C@@H](O)[C@H](O)C4O)c(O)c(C)c1c32 (stereo partly specified) do in these assays?
Vif imaging: inactive; Neddyl block: inactive; dFosB act: inactive; A1 inh: inactive; INS-1E GSIS act: 122

What do the screens show for `Cc1ccc(C(=O)NC(=S)Nc2ccc(-c3cc4ccccc4oc3=O)cc2)c(C)c1`?
Vif imaging: inactive; Neddyl block: inactive; dFosB act: inactive; A1 inh: inactive

What do the screens show for `Cc1cccc(C)c1N=Nc1c(C)cc(O)cc1C`?
Vif imaging: inactive; Neddyl block: inactive; dFosB act: inactive; A1 inh: inactive; INS-1E GSIS act: 571

What do the screens show for `CO[C@H]1CN(C)C(=O)c2cc(NC(=O)C3CC3)ccc2OC[C@H](C)N(Cc2ccncc2)C[C@@H]1C`?
INS-1E GSIS act: inactive

How did CCOC(=O)C1(Cc2cccc(OC)c2)CCN(CCO)CC1 do in these assays?
Vif imaging: 66; Neddyl block: inactive; dFosB act: inactive; A1 inh: inactive; INS-1E GSIS act: inactive

What do the screens show for `COC(=O)c1ccc2c(=O)[nH]c(CSc3nc(-c4ccc(F)cc4)cs3)nc2c1`?
Vif imaging: inactive; Neddyl block: inactive; dFosB act: inactive; A1 inh: inactive; INS-1E GSIS act: 58

What do the screens show for `CO[C@@H]1CN(C)C(=O)c2cc(NS(=O)(=O)CC(F)(F)F)ccc2OC[C@@H](C)N(CC2CCCCC2)C[C@@H]1C`?
INS-1E GSIS act: inactive

Results for CCCC/C=C/[C@H](c1ccccc1)[C@H](CO)Cc1cccnc1 ?
Vif imaging: inactive; Neddyl block: inactive; dFosB act: inactive; A1 inh: inactive; INS-1E GSIS act: 104

What do the screens show for `COc1ccc(Cl)cc1NC(=O)CN(C)C(=O)Cn1[nH]c(=O)c2ccccc2c1=O`?
Vif imaging: inactive; Neddyl block: inactive; dFosB act: inactive; A1 inh: inactive; INS-1E GSIS act: inactive

Results for CCOc1ccccc1OCCC(=O)NNC(=O)Cn1nc(C)cc1C ?
Vif imaging: inactive; Neddyl block: inactive; dFosB act: inactive; A1 inh: inactive; INS-1E GSIS act: 53

What do the screens show for `O=C(Nc1ccc(F)c(Cl)c1)c1csc([C@H]2C[C@H](O)[C@@H](CO)O2)n1`?
Vif imaging: 54; Neddyl block: inactive; INS-1E GSIS act: inactive

Results for CC(=O)NC(=S)Nc1ccccc1C(=O)NC1CCCCC1 ?
Vif imaging: inactive; Neddyl block: inactive; dFosB act: inactive; A1 inh: inactive; INS-1E GSIS act: inactive

How did Cc1onc(-c2ccccc2)c1C(=O)Nc1ccncc1 do in these assays?
Vif imaging: inactive; Neddyl block: inactive; dFosB act: inactive; A1 inh: inactive

What do the screens show for `O=C(OCC(=O)N1CCN(C(=O)c2ccco2)CC1)c1cc(-c2ccco2)nc2ccccc12`?
Vif imaging: inactive; Neddyl block: 45; dFosB act: inactive; A1 inh: inactive; INS-1E GSIS act: inactive

What do the screens show for `COc1ccc(-c2ccc(SCC(=O)N3CCCC3)nn2)cc1OC`?
Vif imaging: inactive; Neddyl block: inactive; dFosB act: inactive; A1 inh: inactive; INS-1E GSIS act: 81

What do the screens show for `O=c1oc2ccccc2c(NC2CCCCC2)c1NS(=O)(=O)c1ccc(Br)cc1`?
Vif imaging: inactive; Neddyl block: inactive; dFosB act: inactive

How did CCN=C1NC(c2ccc(C(F)(F)F)cc2)C(C(=O)OC)=C(C)N1Cc1cccc(C(F)(F)F)c1 (stereo unspecified) do in these assays?
INS-1E GSIS act: 41

What do the screens show for `COc1ccc(-c2csc(NCCc3nc4cc(Cl)c(N5CCCCC5)cc4n3CCOCCO)n2)cc1`?
Neddyl block: inactive; dFosB act: inactive; A1 inh: inactive; INS-1E GSIS act: inactive

Results for CC(=O)c1cnc(-c2ccccc2Cl)s1 ?
Vif imaging: 57; Neddyl block: inactive; dFosB act: inactive; A1 inh: inactive; INS-1E GSIS act: inactive

How did CCN(CC)C(=O)c1ccccc1NS(=O)(=O)c1ccc(C)cc1 do in these assays?
Vif imaging: inactive; Neddyl block: inactive; dFosB act: inactive; A1 inh: inactive; INS-1E GSIS act: 43

What do the screens show for `Cc1cc2nc(-c3ccccc3O)[nH]c2cc1C`?
Vif imaging: inactive; dFosB act: inactive; INS-1E GSIS act: 40

What do the screens show for `COc1ccc(S(=O)(=O)N(C)C[C@H]2Oc3ccc(NS(=O)(=O)c4ccc(C)cc4)cc3C(=O)N([C@H](C)CO)C[C@H]2C)cc1`?
INS-1E GSIS act: inactive

Results for Cc1ccc(-c2ccc(C3[C@@H]4CN(C(=O)Nc5ccc(C(F)(F)F)cc5)C[C@H]3N4)cc2)cc1 (stereo partly specified) ?
INS-1E GSIS act: active

Compound activity as filed in PubChem.
